Experimental data as given in PubChem BioAssay AID1159580 (chemical genetic matrix, 2015).
Among all 5,500 compounds or so, about 2,000 (36%) were called active. About 18% were inconclusive and are not listed. No stated cut-off is given here; in the data, active means normalized growth mostly below about 0.91 (no sharp cut-off); inconclusive means no clear call, values can overlap the other calls; inactive means mostly above about 0.92. The list shows a part of the results.

Assay: chemical genetic growth profiling, strain panel (AID 1159580);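 further: tested at 20 µM; growth read once vehicle control cultures reached saturation at 30 °C; 1 = growth at the plate median or of vehicle wells; lower values mean less growth of the strain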
Details: growth OD

Measured: normalized growth

CN[C@@H]1C(OC2[C@H](O[C@H]3[C@H](O)[C@@H](O)[C@H](N=C(N)N)[C@@H](O)[C@@H]3N=C(N)N)OC(C)[C@]2(O)CO)OC(CO)C(O)C1O (stereo partly drawn)
inactive: S. cerevisiae deletion strains, locus YKL009W, strain mrt4, hits give low values 0.975 | S. cerevisiae deletion strains, locus YKL068W, hits give low values 0.991 | S. cerevisiae deletion strains, locus YKL085W, strain MDH1 (second series), hits give low values 1.01 | S. cerevisiae deletion strains, locus YKL085W, strain MDH1, hits give low values 1.01 | S. cerevisiae deletion strains, locus YKL160W, strain elf1, hits give low values 1 | S. cerevisiae deletion strains, locus YKL190W, strain CNB1, hits give low values 0.998 | S. cerevisiae deletion strains, locus YKR001C, strain vps1, hits give low values 0.981 | S. cerevisiae deletion strains, locus YKR026C, strain gcn3, hits give low values 0.992 | S. cerevisiae deletion strains, locus YKR091W, strain srl3, hits give low values 0.998 | S. cerevisiae deletion strains, locus YLL001W, strain dnm1, hits give low values 0.995 | S. cerevisiae deletion strains, locus YLL026W, hits give low values 0.998 | S. cerevisiae deletion strains, locus YLL041C, strain sdh2, hits give low values 1.01 | S. cerevisiae deletion strains, locus YLR027C, strain aat2, hits give low values 1 | S. cerevisiae deletion strains, locus YLR039C, strain RIC1, hits give low values 1.01 | S. cerevisiae deletion strains, locus YLR058C, strain SHM2, hits give low values 0.985 | S. cerevisiae deletion strains, locus YLR102C, strain apc9, hits give low values 0.976 | S. cerevisiae deletion strains, locus YLR113W, strain HOG1, hits give low values 1.06 | S. cerevisiae deletion strains, locus YLR221C, strain rsa3, hits give low values 1.02 | S. cerevisiae deletion strains, locus YLR258W, strain gsy2, hits give low values 1.01 | S. cerevisiae deletion strains, locus YLR262C, strain YPT6 (second series), hits give low values 1 | S. cerevisiae deletion strains, locus YLR262C, strain YPT6, hits give low values 1.01 | S. cerevisiae deletion strains, locus YLR268W, strain sec22, hits give low values 0.985 | S. cerevisiae deletion strains, locus YLR320W, strain mms22, hits give low values 1.03 | S. cerevisiae deletion strains, locus YLR330W, strain CHS5, hits give low values 0.991 | S. cerevisiae deletion strains, locus YLR342W, strain FKS1 (second series), hits give low values 1.04 | S. cerevisiae deletion strains, locus YLR342W, strain FKS1, hits give low values 1 | S. cerevisiae deletion strains, locus YLR357W, strain rsc2, hits give low values 0.962 | S. cerevisiae deletion strains, locus YLR370C, strain arc18, hits give low values 1.01 | S. cerevisiae deletion strains, locus YLR371W, strain rom2, hits give low values 0.973 | S. cerevisiae deletion strains, locus YLR384C, strain iki3, hits give low values 0.997 | S. cerevisiae deletion strains, locus YLR418C, strain cdc73, hits give low values 0.954 | S. cerevisiae deletion strains, locus YML016C, strain PPZ1, hits give low values 0.993 | S. cerevisiae deletion strains, locus YML032C, strain rad52, hits give low values 0.988 | S. cerevisiae deletion strains, locus YML120C, strain ndi1, hits give low values 0.99 | S. cerevisiae deletion strains, locus YML124C, strain tub3, hits give low values 0.972 | S. cerevisiae deletion strains, locus YMR058W, strain fet3, hits give low values 1.01 | S. cerevisiae deletion strains, locus YMR078C, strain ctf18, hits give low values 0.959 | S. cerevisiae deletion strains, locus YMR125W, strain sto1, hits give low values 0.997 | S. cerevisiae deletion strains, locus YMR129W, hits give low values 1 | S. cerevisiae deletion strains, locus YMR205C, strain PFK2, hits give low values 0.995 | S. cerevisiae deletion strains, locus YMR223W, strain ubp8, hits give low values 0.961 | S. cerevisiae deletion strains, locus YMR231W, strain pep5, hits give low values 1.01 | S. cerevisiae deletion strains, locus YMR263W, strain SAP30, hits give low values 0.979 | S. cerevisiae deletion strains, locus YMR307W, strain GAS1, hits give low values 1.1 | S. cerevisiae deletion strains, locus YNL067W, strain RPL9B, hits give low values 0.976 | S. cerevisiae deletion strains, locus YNL071W, strain lat1, hits give low values 1.01 | S. cerevisiae deletion strains, locus YNL183C, strain NPR1, hits give low values 0.99 | S. cerevisiae deletion strains, locus YNL209W, strain ssb2, hits give low values 0.996 | S. cerevisiae deletion strains, locus YNL233W, strain BNI4, hits give low values 0.976 | S. cerevisiae deletion strains, locus YNL248C, strain rpa49, hits give low values 1.02 | S. cerevisiae deletion strains, locus YNL250W, strain rad50, hits give low values 0.975 | S. cerevisiae deletion strains, locus YNL271C, strain bni1, hits give low values 0.975 | S. cerevisiae deletion strains, locus YNL298W, strain CLA4, hits give low values 0.977 | S. cerevisiae deletion strains, locus YNL307C, strain MCK1, hits give low values 0.976 | S. cerevisiae deletion strains, locus YNL322C, strain KRE1 (second series), hits give low values 0.993 | S. cerevisiae deletion strains, locus YNL322C, strain KRE1, hits give low values 0.998 | S. cerevisiae deletion strains, locus YNR049C, strain mso1, hits give low values 1 | S. cerevisiae deletion strains, locus YNR052C, strain pop2, hits give low values 0.972 | S. cerevisiae deletion strains, locus YOL012C, strain htz1 1 | S. cerevisiae deletion strains, locus YOL147C, strain pex11, hits give low values 0.982 | S. cerevisiae deletion strains, locus YOR001W, strain rrp6, hits give low values 1 | S. cerevisiae deletion strains, locus YOR061W, strain CKA2, hits give low values 0.991 | S. cerevisiae deletion strains, locus YOR069W, strain VPS5, hits give low values 0.993 | S. cerevisiae deletion strains, locus YOR070C, strain gyp1, hits give low values 1.01 | S. cerevisiae deletion strains, locus YOR080W, strain dia2, hits give low values 0.996 | S. cerevisiae deletion strains, locus YOR083W, strain WHI5, hits give low values 0.998 | S. cerevisiae deletion strains, locus YOR106W, strain vam3, hits give low values 1.05 | S. cerevisiae deletion strains, locus YOR136W, strain idh2, hits give low values 0.976 | S. cerevisiae deletion strains, locus YOR144C, strain elg1, hits give low values 0.984 | S. cerevisiae deletion strains, locus YOR184W, strain ser1, hits give low values 0.978 | S. cerevisiae deletion strains, locus YOR231W, strain MKK1, hits give low values 1.04 | S. cerevisiae deletion strains, locus YOR265W, strain rbl2, hits give low values 0.998 | S. cerevisiae deletion strains, locus YOR270C, strain vph1, hits give low values 1.07 | S. cerevisiae deletion strains, locus YOR290C, strain snf2, hits give low values 1.02 | S. cerevisiae deletion strains, locus YOR316C, strain cot1, hits give low values 0.976 | S. cerevisiae deletion strains, locus YPL051W, strain arl3, hits give low values 1.01 | S. cerevisiae deletion strains, locus YPL055C, strain LGE1, hits give low values 1.01 | S. cerevisiae deletion strains, locus YPL078C, strain atp4, hits give low values 1 | S. cerevisiae deletion strains, locus YPL106C, strain sse1, hits give low values 1.02 | S. cerevisiae deletion strains, locus YPL240C, strain hsp82, hits give low values 0.993 | S. cerevisiae deletion strains, locus YPL241C, strain CIN2, hits give low values 0.998 | S. cerevisiae deletion strains, locus YPL256C, strain CLN2, hits give low values 1.06 | S. cerevisiae deletion strains, locus YPR119W, strain clb2, hits give low values 0.971 | S. cerevisiae deletion strains, locus YPR141C, strain kar3, hits give low values 0.972 | S. cerevisiae deletion strains, locus YPR163C, strain tif3, hits give low values 0.971 | S. cerevisiae deletion strains, locus YPR167C, strain met16, hits give low values 0.97 | S. cerevisiae deletion strains, strain wtn01, hits give low values 0.975 | S. cerevisiae strains, strain wild type, hits give low values 0.999
